In PubChem BioAssay (NCI) one finds growth data, which are given here for eight compounds.

Test systems include HCT-15 colon; HT29 colon; SNB-75 CNS; U251 CNS; PC-3 prostate; SK-MEL-5 melanoma; UACC-62 melanoma; LOX IMVI melanoma; SK-MEL-28 melanoma; SK-MEL-2 melanoma; EKVX NSCLC; SN12C renal; UO-31 renal; TK-10 renal; ACHN renal; CAKI-1 renal; A498 renal; CCRF-CEM leukemia; MOLT-4 leukemia.
Holding throughout (assay): NCI-60 one-dose screen, 48 h (100 = growth as untreated, 0 = no growth, -100 = all killed)
Holding throughout (settings): 10 µM unless noted

The structures appear in SMILES notation. Compounds without any hit were thinned out: in the full panel of roughly 83,000, 20% have a hit.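 Each cell line was grown in a 96-well plate and treated with one concentration of compound for 48 hours. Values below 10 were considered active.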 Values without a mark were called inactive. The source made the active and inactive calls.

Take `COc1cc2c(c(OC)c1OC)CCC(c1cccc(C(=O)Nc3ccc(C#N)cc3)c1)O2` (stereo not drawn): the growth with HCT-15 colon was 59.7%; in the test with HT29 colon it was 69.3%; with SNB-75 CNS, 57.3%; with U251 CNS, 64.2%; in the test with PC-3 prostate it was 14%; in the test on SK-MEL-5 melanoma, -12.7% (active). Moreover, the growth is 24.6% with UACC-62 melanoma; 39.5% in the test with LOX IMVI melanoma; 58.8% in the test with SK-MEL-28 melanoma; 50.7% in the test on SK-MEL-2 melanoma; 60.1% in the test with EKVX NSCLC; 46.6% in the test on SN12C renal. The growth in the test on UO-31 renal is 25%; with TK-10 renal, 57.6%; in the test with ACHN renal, 39.8%; in the test with CAKI-1 renal, 43.4%; with A498 renal, 50.8%; in the test on CCRF-CEM leukemia it was 10.5%. Besides, the growth with MOLT-4 leukemia was -14.4% (active).
Consider `CCOc1ccc(NC(=O)CSc2oc(-c3ccccc3)nc2S(=O)(=O)c2ccc(C)cc2)cc1`, for which the growth is 63.8% with HCT-15 colon; 50.9% in the test with HT29 colon; 45.3% in the test on SNB-75 CNS; 41.2% in the test with U251 CNS; 62.3% in the test on PC-3 prostate; 81.2% with SK-MEL-5 melanoma. Further, the growth with UACC-62 melanoma was 66.2%; with LOX IMVI melanoma it was 54.1%; in the test with SK-MEL-28 melanoma, 79.3%; in the test with SK-MEL-2 melanoma, 96.6%; with EKVX NSCLC, 75.1%; with SN12C renal it was 85.2%. The growth in the test with UO-31 renal is 103%; in the test on TK-10 renal it was 82.4%; in the test on ACHN renal, 58.9%; in the test on CAKI-1 renal, 83.9%; with CCRF-CEM leukemia it was 84.8%; in the test on MOLT-4 leukemia, 66.1%.
For the compound `O=[N+]([O-])c1ccc(O)cc1Br`, the growth in the test on HCT-15 colon was 101%; with HT29 colon, 92.6%; with SNB-75 CNS, 92.7%; in the test with U251 CNS, 103%; in the test with PC-3 prostate, 88.8%; in the test on SK-MEL-5 melanoma, 93.3%. Further, the growth was 105% in the test with UACC-62 melanoma; 95.4% in the test with LOX IMVI melanoma; 109% with SK-MEL-28 melanoma; 97.8% in the test on SK-MEL-2 melanoma; 98% with EKVX NSCLC; 98% in the test on SN12C renal. Further, the growth in the test with UO-31 renal is 83.8%; in the test with TK-10 renal, 99.9%; in the test on ACHN renal it was 99.2%; in the test on CAKI-1 renal it was 94.5%; in the test with A498 renal, 81.6%; in the test on CCRF-CEM leukemia it was 95.2%. Also, the growth with MOLT-4 leukemia was 104%.
`C1CCC([PH+](C2CCCCC2)C2CCCCC2[PH+](C2CCCCC2)C2CCCCC2)CC1.[Au].[CH-]1CCCCC1C1CCCC[N-]1` (stereo not drawn): the growth is -26.2% (active) in the test with HCT-15 colon; 2.8% (active) with HT29 colon; -31.8% (active) in the test with SNB-75 CNS; -16.7% (active) with PC-3 prostate; -98% (active) in the test with SK-MEL-5 melanoma; -79.7% (active) in the test with UACC-62 melanoma. Further, the growth was -96.5% (active) in the test on LOX IMVI melanoma; -83.2% (active) with SK-MEL-28 melanoma; -56.6% (active) in the test with SK-MEL-2 melanoma; -77.6% (active) with EKVX NSCLC; -47.3% (active) with SN12C renal; -96.3% (active) in the test on UO-31 renal. Further, the growth in the test with TK-10 renal is -58.7% (active); with ACHN renal, -99.4% (active); in the test with CAKI-1 renal, -88% (active); with A498 renal it was -71.1% (active); in the test with CCRF-CEM leukemia it was 2.23% (active); in the test with MOLT-4 leukemia, -6.51% (active).
For `COc1ccccc1N1CCCCC1`, the growth with HCT-15 colon is 102%; with HT29 colon, 101%; with SNB-75 CNS, 99.4%; in the test on U251 CNS it was 108%; in the test on PC-3 prostate it was 98.8%; in the test with SK-MEL-5 melanoma, 108%. In addition, the growth in the test on UACC-62 melanoma was 96.3%; in the test with LOX IMVI melanoma it was 100%; with SK-MEL-28 melanoma, 102%; with SK-MEL-2 melanoma, 104%; with EKVX NSCLC, 98.1%; in the test with SN12C renal it was 93.9%. Further, the growth with UO-31 renal is 98.9%; in the test with TK-10 renal, 95%; in the test on ACHN renal, 103%; in the test with CAKI-1 renal, 97.8%; with A498 renal, 83.9%; in the test with CCRF-CEM leukemia, 108%. Besides, the growth with MOLT-4 leukemia was 100%.
For the compound `COc1ccc(C2CC(c3ccc(Nc4nc(Nc5ccccc5)nc(Nc5ccccc5)n4)cc3)=NN2C(C)=O)cc1` (stereo not drawn), the growth is 96.9% with HCT-15 colon; 101% with HT29 colon; 89.8% in the test on SNB-75 CNS; 88.1% in the test with U251 CNS; 86.4% in the test with PC-3 prostate; 83.5% with SK-MEL-5 melanoma. The growth with UACC-62 melanoma is 94.3%; in the test with LOX IMVI melanoma, 103%; with SK-MEL-28 melanoma, 109%; with SK-MEL-2 melanoma, 68.5%; in the test on EKVX NSCLC, 132%; in the test on SN12C renal, 95.7%. Moreover, the growth was 78.3% with UO-31 renal; 104% in the test with TK-10 renal; 100% with ACHN renal; 105% in the test on CAKI-1 renal; 95.5% with A498 renal; 88.6% in the test with CCRF-CEM leukemia. The growth in the test on MOLT-4 leukemia was 71.2%.
With `COC1=CC(c2ccc[nH]2)=N/C1=C\c1[nH]c(C)c(CC(=O)OCc2ccccc2)c1CCC(=O)OCc1ccccc1`, the growth was -56.7% (active) with HCT-15 colon; 0.828% (active) in the test on HT29 colon; -6.6% (active) with SNB-75 CNS; -71.4% (active) with U251 CNS; -40.3% (active) with PC-3 prostate; -93.8% (active) with SK-MEL-5 melanoma. The growth in the test with UACC-62 melanoma was -69.7% (active); with LOX IMVI melanoma, -80.7% (active); in the test on SK-MEL-28 melanoma, -52.4% (active); with SK-MEL-2 melanoma, -61.3% (active); in the test on EKVX NSCLC, 4% (active); with SN12C renal it was -15.6% (active). The growth is -89.3% (active) with UO-31 renal; -21.5% (active) in the test on TK-10 renal; -30.6% (active) with ACHN renal; -15.9% (active) with CAKI-1 renal; -54.1% (active) with A498 renal; -0.154% (active) with CCRF-CEM leukemia. Besides, in the test with MOLT-4 leukemia, the growth was -10.6% (active).
On to `O=C1/C(=C\c2ccc3nccnc3c2)SC(=S)N1CCc1ccc(O)cc1`, for which the growth in the test with HCT-15 colon is 78.3%; in the test on HT29 colon it was 112%; in the test with SNB-75 CNS, 66%; with PC-3 prostate, 89.7%; with SK-MEL-5 melanoma, 98.7%; with UACC-62 melanoma it was 84.5%. Also, the growth with LOX IMVI melanoma is 79.4%; in the test on SK-MEL-28 melanoma, 103%; in the test with SK-MEL-2 melanoma, 97.1%; in the test with EKVX NSCLC, 100%; in the test with SN12C renal, 86.9%; in the test with UO-31 renal, 49.7%. Further, the growth is 67.8% in the test on TK-10 renal; 94% in the test with ACHN renal; 78.9% in the test with CAKI-1 renal; 79% in the test on CCRF-CEM leukemia; 106% with MOLT-4 leukemia.
